Experimental data reported in ChEMBL document CHEMBL3988442, “University of Dundee, Small-Polar-MMV Screening Library” (2021).

target: AMP-activated protein kinase, AMPK (Homo sapiens) (UniProt P54646+O43741+P54619+Q9UGJ0+Q9Y478+Q13131+Q9UGI9); test: AMP-dependent Kinase enzyme assay. An in vitro enzyme assay that detects ADP turnover that is directly proportional to AMPK activity. This uses naive AMPK that is activated during the assay with MK-8722; type: functional; design: scale not given: direction of the effect not stated beside the values; details: 30 µM

Row | Structure (SMILES) | Percent Effect [%]
1 | Cc1noc(C)c1CCCNC(=O)Nc1cccc([S+](C)[O-])c1 (centres undefined) | 4.42
2 | Cc1cn2c(n1)C(CNCc1cnn3ccccc13)CCC2 (centres undefined) | -1.25
3 | Cc1cccc(C)c1Oc1ncccc1CNC(=O)C1COC(=O)N1 (centres undefined) | -10.7
4 | COc1ccccc1CCNC(=O)N(C)C(C)CS(C)(=O)=O (centres undefined) | -5.38
5 | Cc1cc(C(=O)N2CC[C@](C)(O)[C@H](C)C2)c(C)n1C | -6.41
6 | CCOC(=O)C1(O)CCN(C(=O)Nc2ccc(CC)cc2)CC1 | 0.524
7 | Cc1ccnc(NC(=O)c2ccc(F)c(S(=O)(=O)NC3CC3)c2)c1 | -7.9
8 | O=C(NCc1ccco1)N1CCC(n2cc(-c3ccccn3)nn2)CC1 | 0.674
9 | CCn1nc(C)cc1C(=O)N1C[C@@H](CN(C)C)[C@@H](CO)C1 | 0.455
10 | COC(=O)[C@@H]1C[C@@H](O)CN1Cc1ccn(-c2ccc(F)cc2)n1 | -3.45
11 | CCn1ncnc1C1CC(=O)NCc2nc(N)sc21 (centres undefined) | -18.1
12 | CCS(=O)(=O)N1Cc2ccccc2CC1C(=O)OCc1cc(C)no1 (centres undefined) | 5.87
13 | CCc1nc2n(n1)CC(NCc1nc3ccccc3o1)CC2 (centres undefined) | 2.97
14 | Cc1nc(CN2CCN(S(=O)(=O)N3CCOCC3)CC2)oc1C | -4.75
15 | Cc1c(F)cccc1S(=O)(=O)N(C)CC(C)O (centres undefined) | 1.59
16 | Cc1cc(CC(C)NC(=O)c2n[nH]c3c2CCC3)n[nH]1 (centres undefined) | 3.64
17 | Cc1cc(NCCNc2cccnc2)nc(N)n1 | -11.6
18 | Cn1c(N2CC[C@H](O)C2)nc2cc(C(N)=O)ccc21 | 21.4
19 | COc1ccc(NC(=O)c2cnc(C3CCN(C)CC3)nc2C)cc1 | 3.65
20 | CCn1nc(C)c(C(=O)N2C[C@@H](CN(C)C)[C@@H](CO)C2)c1C | -14.6

Row | Structure (SMILES) | Percent Effect [%]
21 | CCOCCC(=O)NC(c1noc(C)n1)c1ccccc1F (centres undefined) | 1.15
22 | CN(C)c1nccnc1C1CCN(C(=O)C2(C)CCCCN2C)CC1 (centres undefined) | 9.26
23 | CCC(C)C(=O)N(Cc1ccccn1)C1CC1 (centres undefined) | 2.05
24 | CCCC(=O)NCCc1cc(NC)nc(-c2ccccn2)n1 | -2.74
25 | O=C(NCc1nnc2n1CCC2)c1ccc(C2CCCO2)s1 (centres undefined) | 1.37
26 | C=Cn1ncc(CN2CCC(c3ncc(Cl)cc3S(C)(=O)=O)CC2)c1C | -0.153
27 | O=C(Cn1cccn1)N1CCC(c2nnc(-c3ccsc3)o2)CC1 | 14
28 | Cc1cccc(-c2noc(Cn3nc(C(N)=O)ccc3=O)n2)c1 | 5.3
29 | CN(C)c1ccccc1C(=O)N1CCCC(c2cccc(C(=O)O)c2)C1 (centres undefined) | 2.89
30 | Cc1nccn1-c1ccc(C(=O)NCC(F)(F)F)nn1 | -3.73
31 | CO[C@H]1C[C@@H](O)C12CCN(C(=O)NCc1ccco1)CC2 | -2.57
32 | CCS(=O)(=O)N1CCN(C(C)c2ncc(-c3ccccc3)o2)CC1 (centres undefined) | -3.96
33 | CC(=O)c1sc(C(NC(=O)c2ccccc2)C2CC2)nc1C (centres undefined) | -2.1
34 | O=C(CCN1CCCO1)N1CC[C@@H](CNC(=O)N2CCCC2)[C@H](O)C1 | -5.68
35 | COc1ccc(NCCC(=O)NCc2cccnc2N(C)C)cc1 | 22.9
36 | CC(NCc1nnc2n1CCCC2)c1nc(-c2cccs2)no1 (centres undefined) | -0.613
37 | Cc1cc(F)ccc1N1CCCC(NC(=O)CCc2ccncc2)C1 (centres undefined) | 14.9
38 | CCn1cnnc1CN(C)C(=O)c1cc(COc2cccc(F)c2)[nH]n1 | -0.905
39 | Cc1occc1C(=O)Nc1ccc(C(=O)NC[C@H]2CCCN2)cc1 | -9.02
